# Assay results taken from paper PMC5540273 (PLoS ONE, 2017).
# What was measured:
# [1] = system: ROCK1
# [2] = system: ROCK2
# [3] = system: T1, RSK1(Kin.Dom.2-C-terminal)
# T1 construct: gene RPS6KA1
# [4] = system: T2, RSK2(Kin.Dom.1-N-terminal)
# T2 construct: gene RPS6KA3
# [5] = system: T3, RSK2(Kin.Dom.2-C-terminal)
# T3 construct: gene RPS6KA3
# [6] = system: T4, RSK3(Kin.Dom.2-C-terminal)
# T4 construct: gene RPS6KA2
# [7] = system: SGK2
# [8] = system: SLK
# [9] = system: SRPK2
# [10] = system: SRPK3
# [11] = system: T5, TAK1
# T5 construct: gene MAP3K7
# [12] = system: TAOK1
# [13] = system: TAOK3
# [14] = system: TBK1
# [15] = system: TESK1
# [16] = system: TGFBR1
# [17] = system: TIE1
# [18] = system: TLK2
# [19] = system: TNK2
# 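Also: kd values determined as follow-up on hits from a single-replicate KINOMEscan panel screen.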
smiles,measurement,setting,value
C[C@@H]1CC[C@H](C(=O)NC2CCCCC2)CN1c1cc(-c2ccc3c(N)n[nH]c3c2)nc(N)n1 [GSK2291363],Kd,[1],0.21 µM
same,Kd,[2],0.15 µM
CCc1nc(-c2cccc(C)c2)c(-c2ccncc2)s1,Kd,[3],0.25 µM
COc1cc(Nc2ccnc3ccc(C(F)(F)F)cc23)cc(OC)c1OC [GW577382],Kd,[4],> 10 µM
O=C(Nc1ccc2c(c1)OCO2)NC1CCN(c2ccnc(NCc3ccc(F)cc3)n2)CC1 [GSK1379859],Kd,[5],> 10 µM
Nc1nc(-c2ccccc2F)c(-c2ccnc3ccccc23)s1 [GW560459],Kd,[5],0.79 µM
CC(C)(C)c1ccc(C(=O)Nc2cn3cc(-c4ccccc4)ccc3n2)cc1,Kd,[6],> 10 µM
Cl.NS(=O)(=O)c1cccc(Nc2cc(-c3ccc(F)cc3)n[nH]2)c1 [GW824645],Kd,[7],> 10 µM
COc1cc2ncn(-c3cc(OCc4ccncc4Br)c(C(N)=O)s3)c2cc1OC [GW854278],Kd,[8],0.68 µM
COc1ccc(CNC(=O)NC2CCN(c3ccnc(Nc4ccc(F)cc4)n3)C2)cc1 (stereo not drawn) [GSK1379706],Kd,[9],> 10 µM
CN1C(=O)C(Nc2cc(Cl)c(O)c(Cl)c2)=C(c2ccc(Cl)cc2)C1=O [SB-404321],Kd,[10],> 10 µM
CCn1c(-c2ccoc2)nc2cnccc21 [SB-733887],Kd,[11],> 10 µM
Cc1nnc(-c2ccc3ncn(-c4ccc(S(C)=O)cc4)c3c2)o1 (stereo not drawn),Kd,[12],> 10 µM
same,Kd,[13],> 10 µM
COc1ccc(-c2cc3c(C)nc(N)nc3n([C@H]3CC[C@H](O)CC3)c2=O)cn1,Kd,[14],> 10 µM
O=C(NCCNc1ccnc(Nc2ccc(F)cc2)n1)Nc1ccc2c(c1)OCO2 [GSK1379882],Kd,[15],> 10 µM
Cc1cc(Nc2nc(-c3cccc(C)n3)nc3ccccc23)ccn1 [GW872411],Kd,[16],0.27 µM
COc1cc2ncn(-c3cc(OCc4ccncc4)c(C(N)=O)s3)c2cc1OC [GSK336313],Kd,[17],> 10 µM
CCCC(=O)Nc1n[nH]c2ncc(-c3cccc4ccccc34)cc12 [SB-642057],Kd,[18],> 10 µM
O=C1NC(=O)C(c2ccccc2)=C1Nc1cccc(O)c1 [SB-390534],Kd,[18],2.4 µM
COc1cc(OC)cc(-c2cc3cnc(N)nc3nc2NC(=O)NC(C)(C)C)c1,Kd,[19],> 10 µM
